This is one part of a sample in which hits are shown more often than they occur.
VCAM1 pot: potentiators of TNFa-induced VCAM1 expression, primary screen, imaging, HUVEC, TNFa stimulus, immunofluorescence; HUVEC TNFa-stimulated VCAM-1 immunofluorescence, high-content imaging; scaled per plate to unstimulated/TNFa-only wells; activation, % at 2 µM; 93,000 compounds, 0.19% hits;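 active = activation above the screen mean plus 3 SD, with well images confirming the hit on visual review, cut at about 28% in these data, passing the limit was not always enough; inconclusive = activation above that limit but images do not confirm it; inactive = activation not above that limit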;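 also: signal is the number of cytoplasmic VCAM-1 stained grains per positive cell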
VCAM1 pot confirm: potentiators of TNFa-induced VCAM1 expression, confirmation, imaging, HUVEC, triplicate retest; shares compounds with VCAM1 pot; HUVEC TNFa-stimulated VCAM-1 immunofluorescence imaging; activation, % at 2 µM; 230 tested, under 10 active; AID 1034, 2008;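 active = activation above 30% in triplicate retests at 2 µM, then confirmed by visual review of the well images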
Hits are given with their value; i = inactive; ? = inconclusive.

SMILES	VCAM1 pot	others
CCCN1CNC(=S)N(c2cc(C)ccc2C)C1	i
COC(=O)c1nnn(CC(=O)Nc2cccc(Cl)c2)c1C(=O)OC	i
O=C(Oc1ccc2ccc(OC(=O)N3CCOCC3)cc2c1)N1CCOCC1	i
CC(C)(C)c1nn(-c2ccccc2)c2[nH]c(=O)c(CNCc3ccc4c(c3)OCO4)cc12	i
Cc1cc(=O)oc2ccc(OCC(=O)N3CCC(C)CC3)cc12	i
Cc1ccc(-c2csc3n[nH]c(=S)n23)cc1	i
Cc1cccc(OCC(=O)Nc2cc(C)ccc2O)c1	i
Nc1ccc(Oc2ccc3nc(-c4ccccc4)c(-c4ccc([N+](=O)[O-])cc4)nc3c2)cc1	i
CCCn1nnnc1NC(=O)c1cccs1	i
COCCNC(=O)CN(C(=O)CCC(=O)Nc1cc(C)on1)c1ccccc1C	i
COc1ccc(C(=O)N[C@H](C(=O)NCC2CCCCC2)C(C)C)cc1	i
O=C(CSc1nnc(-c2cccs2)n1-c1ccccc1)N1CCc2ccccc21	i
CC1N(O)C(C)(C)C(c2ccccc2)=[N+]1[O-] (stereo not given)	i
C=C(C)CSc1nc(C)c(Cc2ccccc2)c(=O)[nH]1	i
O=C(c1cnn2c(C(F)(F)F)cc(-c3cccs3)nc12)N1CCN(C(c2ccccc2)c2ccccc2)CC1	i
COC(=O)CSc1nnc(C)n1-c1cccc(C#N)c1	i
COc1ccc(N/C(=N\c2nc(C)cc(C)n2)NC(=O)C(C)C)cc1OC	i
O=C(NCc1ccco1)c1sc2cc(Cl)ccc2c1Cl	64.3	VCAM1 pot confirm=i
Cc1cc(NCc2ccccn2)ccc1Br	i
CCn1c(SCC(=O)N2CCN(c3cccc(Cl)c3)CC2)nc2ccccc2c1=O	i
CCCc1cc(C(N)=O)c(NC(C)=O)s1	i
CCOC(=O)/C(=C\c1cccnc1)C(=O)c1cc(C(C)=O)c(Nc2ccccc2)s1	i
O=C(Nc1ccc(N2CCCC2)c(Cl)c1)c1cccnc1	i
Fc1ccccc1/C=C1\CCCC2=C1Nc1nnnn1C2c1ccccc1F (stereo not given)	i
C=C(C)C1CC=C(C)/C(=N/NC(=O)COc2cccc3ccccc23)C1 (stereo not given)	i
SMILES	VCAM1 pot	others
O=C(COC(=O)c1cc(S(=O)(=O)N2CCOCC2)c(Cl)cc1Cl)Nc1ncc(C(F)(F)F)cc1Cl	i
CC(C)(C)n1[nH]c2c3c(ccc2c1=O)C(=O)c1ccccc1C3=O	37	VCAM1 pot confirm=i
O=C1OC(Nc2ccc3ncccc3c2)c2ccccc21 (stereo not given)	i
Cc1ccc(N2CN=c3s/c(=C\c4cccnc4)c(=O)n3C2)cc1	98	VCAM1 pot confirm=i
CC(Sc1nnc(-c2cccs2)n1-c1ccccc1)C(=O)NCc1ccco1 (stereo not given)	i
CCNc1ccc(Br)cc(C(=O)/C=C/c2ccc(Cl)cc2Cl)c1=O	i
CC(C)C(=O)Nc1nc2c(ncn2C2CC(O)C(CO)O2)c(=O)[nH]1 (stereo not given)	30.1	VCAM1 pot confirm=i
CCCCOCCCNC(=O)c1cccs1	i
Cc1cccc(Cn2c(C(=O)OC(C)C)cc3c2ccn3C)c1	i
CCOC(=O)c1cccc(NC(=O)CN2C(=O)C3C4C=CC(C4)C3C2=O)c1 (stereo not given)	i
O=C(Cn1nnc(-c2ccc(S(=O)(=O)N3CCCC3)cc2)n1)NCC1CCCO1 (stereo not given)	i
Cn1c(SCC(=O)Nc2ccccc2)nnc1-c1ccc(NC(=O)CCc2ccccc2)cc1	i
Cn1cnnc1SCC(=O)Nc1ccccc1C(=O)NC1CC1	36	VCAM1 pot confirm=i
O=S(=O)(Nc1ccc(Cc2ccncc2)cc1)c1ccc(Br)cc1	i
c1ccc(CC2CCN(c3nc(N4CCOCC4)nc(N4CCOCC4)n3)CC2)cc1	i
CC(C)CNC(=S)NNC(=O)c1ccco1	i
CC(C)Oc1ccc(C(=O)NCc2ccco2)cc1	i
CCN(CC)c1ccc(NC(=O)c2ccc(Br)o2)c(C)c1	i
CCOC(=O)C1=C(O)/C(=C/c2ccc(C)o2)SC1=NC(=O)c1ccccc1C	i
COCCn1c(=S)[nH]c2ncccc2c1=O	?	VCAM1 pot confirm=i
O=C(CSc1nnc2c3cc(F)ccc3nc(-c3ccccc3)n12)N1CCOCC1	i
Cc1nonc1NC(=O)c1ccc(Cl)c(S(=O)(=O)N2CCCCC2)c1	i
CNC(=O)c1ccccc1S(=O)(=O)c1ccccc1C#N	i
COc1ccc(C)cc1NC(=O)CN(Cc1nnc(-c2ccc(Cl)cc2)o1)C1CCCC1	i
COc1cc(OC)cc(-c2nnc(SCC(=O)N3c4ccccc4Sc4ccccc43)o2)c1	i
Cc1nnc(NC(=O)CSc2nccn2C)s1	i
CNC(=S)N1N=C(c2ccc(Br)cc2)CC1c1ccc(Br)cc1 (stereo not given)	69.0	VCAM1 pot confirm=i
COCc1cc(Sc2ccc(Cl)cc2Cl)nc(-c2ccccc2)n1	i
